ClpP mod: qHTS Assay for Activators of ClpP | ATP-dependent Clp protease proteolytic subunit (Bacillus subtilis (strain 168)), P80244 | purified B. subtilis ClpP, FRET peptide cleavage, 20 min | Potency, µM (titrated, usually from 57.5 µM) | 1.9% of 340,000 active; active means well fitted falling curve with a large enough effect; inconclusive means small, poorly fitted or top-dose-only effect; inactive means no such curve, though single readings can be large or run the other way; further: the source files actives as falling curves though it sought activators and does not explain the sign; nearly all actives have a fitted effect of over 65% in size
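Purified B. subtilis ClpP, 10 microg/mL final in Tris/HCl pH8 with KCl, BSA, glycerol and Tween-20, cleaved an Abz/nitrotyrosine-quenched decapeptide. Fluorescence (ex 320, em 430) was read at 0 and 20 min at room temperature. Delta was normalized to 5.8 microM ADEP and DMSO/no-enzyme controls.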
BCR signal inh: inhibitors of chronic active B-cell receptor signaling; AID 493014; ABC-DLBCL IkBa-CBG/CBR reporter, luminescence ratio, 4 h; 0.05% of 340,000 active; Potency, µM (series often up to 46.1 µM), most hits filed as inhibitors; active means well fitted inhibition curve with a large enough effect in the signal ratio, with a control signal flat, not every such curve was filed as active; inconclusive means small, poorly fitted or top-dose-only effect, or effect the other way, or a change in a side signal; the % refers to the signal ratio
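Compounds up to 46 uM were incubated four hours with TMD8 cells whose green CBG68 luciferase is fused to IkappaBalpha; red CBR luminescence normalised the signal, and concentration-effect curves were fitted to fusion, red and ratio data.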
LDHA inh: inhibitors of human lactate dehydrogenase A. P00338. purified LDHA, NADH/diaphorase-resazurin fluorescence; hits give low values. activity change, % (values are at about 110 or 230 µM). 0.15% of 480,000 active. AID 1347041; in the data active means activity change below about -30%; inconclusive means mostly about -25% to -30%
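Human LDH5 (2 nM) was incubated with 0.06 mM NADH and 0.2 mM pyruvate for 5 min at room temperature in Tris pH 7.4. Remaining NADH was coupled through diaphorase/resazurin, and resorufin fluorescence was read at 0 and 20 min.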
KCNH2 3.1 block: inhibitors of human KCNH2 3.1 potassium channel isoform; 0.95% of 340,000 active; activity change, % (tested at about 1.8 µM); U2OS KCNH2 3.1, thallium flux FluxOr; hits give low values;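 active means maximum activity change below -70%; inconclusive means maximum activity change from -70% to -50%; inactive means maximum activity change above -50%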;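 further: thallium influx rate constant from kinetic fluorescence after stimulation buffer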
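Steps: virus added to U2OS suspension (4 h, RT, dark); medium with 10% FBS added, cells plated, 37 C overnight; FluxOr/Red40 loading buffer 45 min RT; stimulation buffer, 2 min kinetic read; rate constant normalized.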
ALOX12 inh: ALOX12 (human) lipoxygenase inhibition. P18054. purified 12hLO, xylenol orange hydroperoxide absorbance. Potency, µM (highest dose often 108 µM), hits mostly inhibitors. 1.1% of 580,000 active; active means well fitted inhibition curve with a large enough effect; inconclusive means small, poorly fitted or top-dose-only effect, or another doubt; inactive means no such curve, though single readings can be large or run the other way
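Purified human 12hLO at 150 nM in 25 mM Hepes, 0.01% Triton X-100, pH 7.0, preincubated 15 min at room temperature with compound. Reaction started with 40 uM arachidonic acid, 30 min at room temperature. Hydroperoxide measured by Fe-xylenol orange, 573/405 nm absorbance ratio.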
KCNH2 WT inh: KCNH2 (human, wildtype) channel inhibition; Q12809; U2OS, BacMam KCNH2, thallium flux FluxOr; hits give low values; activity change, % at 1.84 µM; 0.37% of 340,000 active;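 active means maximum activity change below -70%; inconclusive means maximum activity change between -70% and -50%; inactive means maximum activity change above -50%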
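U2OS cells were transduced with wild-type KCNH2 virus (2.03 x 10^8 / mL) for 4 h at room temperature, then cultured overnight at 37 C. Thallium flux was read with FluxOr dye. Rate constants were normalized to DMSO controls.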
Large screens that a line does not name were inactive; ! = repeats disagree. Hits are enriched below; roughly 3% of the tested compounds scored in any of these assays.

COc1ccc(N2CN(CCN3CCOCC3)Cn3c2nc(C)c(C)c3=O)cc1	none (no result: ClpP mod, BCR signal inh, KCNH2 3.1 block, KCNH2 WT inh)
C[C@H](c1ccccc1)N1C[C@@H](COCc2ccccc2)Oc2cc(N3CCC[C@@H]3CO)ccc2S1(=O)=O	none (no result: BCR signal inh, KCNH2 3.1 block, KCNH2 WT inh)
CCOC(=O)c1sc2nc(CC(=O)OC)nc(NCc3ccc(F)cc3)c2c1C	ClpP mod 3.55µM
Cc1ccc(-c2cc(-c3n[nH]c(=S)o3)c3ccccc3n2)cc1	BCR signal inh inconclusive, ALOX12 inh 2.24µM
C(=C\c1cc(/C=C/c2ccccc2)ncn1)/c1ccccc1	ClpP mod 35µM
CCOc1ccc(S(=O)(=O)O)c2cccnc12	none (no result: ClpP mod, BCR signal inh, LDHA inh, KCNH2 3.1 block, KCNH2 WT inh)
Oc1c(Br)cc(Br)c(/C=N/n2c(-c3ccccc3)n[nH]c2=S)c1Br	BCR signal inh inconclusive, ALOX12 inh 18µM (no result: ClpP mod)
CC(C)c1ccc(OCC(=O)NOCc2ccccc2)cc1	ALOX12 inh inconclusive (no result: ClpP mod, BCR signal inh, KCNH2 3.1 block, KCNH2 WT inh)
O=C(C(c1ccccc1)c1ccccc1)N1CCN(C/C=C/c2ccccc2)CC1	none (no result: ClpP mod, BCR signal inh, KCNH2 3.1 block, KCNH2 WT inh)
Cc1ccc(C)c(-c2cc(-c3ccccc3)c3ccccc3n2)c1	none (no result: ClpP mod, BCR signal inh, KCNH2 3.1 block, KCNH2 WT inh)
COc1cccc(CNC(=O)c2ccccc2N)c1	ClpP mod 5.6µM
C=CCNC(=O)c1ccc2nc(-c3ccccc3)c(-c3ccccc3)nc2c1	ClpP mod 20µM
C/C=C/c1ccc(OCC(O)CNCC(c2ccc(OC)cc2)N(C)C)c(OC)c1 (centres undefined)	KCNH2 3.1 block -73.4
O[C@@H]1C[C@@H](c2nc(Cc3ccc(F)cc3Cl)no2)N(Cc2ccco2)C1	ALOX12 inh 25µM (no result: ClpP mod, BCR signal inh, LDHA inh, KCNH2 3.1 block, KCNH2 WT inh)
CC(C)NCC(=O)NC12CC3CC(CC(C3)C1)C2	ClpP mod 16µM
COc1ccc(-c2noc([C@@H]3C[C@@H](O)CN3Cc3ccc(CO)o3)n2)cc1	ALOX12 inh 45µM (no result: ClpP mod, BCR signal inh, LDHA inh, KCNH2 3.1 block, KCNH2 WT inh)
CCc1ccccc1NC(=O)C1CC1	ALOX12 inh 0.794µM (no result: ClpP mod, BCR signal inh, KCNH2 3.1 block, KCNH2 WT inh)
NC(=O)NCc1ccc(Cl)cc1	KCNH2 3.1 block -80
CCCCCCCCOC(=O)c1c(CSC(=N)N)n(C)c2cc(Br)c(OC(C)=O)cc12	BCR signal inh inconclusive, KCNH2 3.1 block -102, ALOX12 inh inconclusive, KCNH2 WT inh -95
COCC(=O)N(C)[C@H]1C[C@H]2c3cc(-c4ccccc4)ccc3CCN2C(=O)[C@H]1[C@H](C)O	none (no result: BCR signal inh)
CCN1c2cc(C(=O)Nc3ccc(OC)c(Cl)c3)ccc2C(=O)N2CCCCCC21 (centres undefined)	none (no result: ClpP mod, BCR signal inh, LDHA inh, KCNH2 3.1 block, KCNH2 WT inh)
CC(C(=O)Nc1cc(Cl)cc(Cl)c1)N1CCN(c2ccc(O)cc2)CC1 (centres undefined)	ALOX12 inh 20µM (no result: ClpP mod, BCR signal inh, KCNH2 3.1 block, KCNH2 WT inh)
COc1cc(C2CC(=O)N3CN(Cc4ccccc4)CSC3=C2C#N)cc(OC)c1OC (centres undefined)	ALOX12 inh inconclusive (no result: ClpP mod, BCR signal inh, KCNH2 3.1 block, KCNH2 WT inh)
Cc1ccc(-c2csc(=Nc3ccccc3)n2-c2ccccc2)cc1	ALOX12 inh inconclusive (no result: ClpP mod, BCR signal inh, KCNH2 3.1 block, KCNH2 WT inh)
Cc1cccc(/C=N/n2c(-c3ccccc3)n[nH]c2=S)c1O	ALOX12 inh 4.5µM (no result: ClpP mod)
COc1cccc(N2C(=O)OCC23CCN(Cc2c[nH]c4ccccc24)C3)c1 (centres undefined)	none (no result: ClpP mod, BCR signal inh, LDHA inh, KCNH2 3.1 block, KCNH2 WT inh)
CC(C)Oc1ccc(C(=O)N2CCN(Cc3nc(N)c4ccccc4n3)CC2)cc1	none (no result: ClpP mod, BCR signal inh, KCNH2 3.1 block, KCNH2 WT inh)
CNS(=O)(=O)c1ccc2c3c(cccc13)C(=O)N2C	BCR signal inh inconclusive, ALOX12 inh 8.91µM
O=C(NC1CCCC1)c1ccc(C(F)(F)F)cn1	ALOX12 inh inconclusive (no result: ClpP mod, BCR signal inh, KCNH2 3.1 block, KCNH2 WT inh)
Cc1nn(-c2ccccc2)c2sc(C(=O)Nc3cccc(Cl)c3)cc12	none (no result: BCR signal inh, KCNH2 3.1 block, KCNH2 WT inh)
Cc1ccc(OCC(=O)NCc2ccc(-c3nc4ncccc4o3)cc2)cc1	none (no result: ClpP mod, BCR signal inh, KCNH2 3.1 block, KCNH2 WT inh)
NC1(C(=O)O)CCC1	ALOX12 inh 1.4µM! (no result: ClpP mod, BCR signal inh, KCNH2 3.1 block, KCNH2 WT inh)
CCC(C)Nc1ncnc2c1cnn2-c1ccc(F)cc1 (centres undefined)	BCR signal inh inconclusive (no result: KCNH2 3.1 block, KCNH2 WT inh)
NC(=O)CN1CCCC(c2nc(-c3ccc4nc[nH]c4c3)no2)C1 (centres undefined)	none (no result: ClpP mod, BCR signal inh, LDHA inh, KCNH2 3.1 block, KCNH2 WT inh)
O=C(CSc1nccn2nc(-c3cccc4ccccc34)cc12)NCc1ccc(F)cc1	none (no result: ClpP mod, BCR signal inh, KCNH2 3.1 block, KCNH2 WT inh)
Cc1ccc(C(CNC(=O)c2cc(-c3ccc4c(c3)CCCC4)on2)N2CCN(C)CC2)o1 (centres undefined)	ALOX12 inh inconclusive (no result: ClpP mod, BCR signal inh, KCNH2 3.1 block, KCNH2 WT inh)
O=C(/C=C/c1ccccc1Br)c1ccc(O)c(CCCl)c1	ALOX12 inh 12.6µM (no result: ClpP mod, BCR signal inh, KCNH2 3.1 block, KCNH2 WT inh)
COC(=O)C1=CN(c2ccc(OC)cc2)C(N)=C(C#N)C1c1ccccc1F (centres undefined)	ALOX12 inh inconclusive (no result: BCR signal inh, KCNH2 3.1 block, KCNH2 WT inh)
Nc1nc(N)c2cc(CNc3ccc(Cl)c(Cl)c3)ccc2n1	ALOX12 inh 5.62µM (no result: BCR signal inh)
C#CCN(C[C@H]1[C@H](OC(=O)NC2CC2)[C@H](OC(=O)NC2CC2)C[C@H]2C(=O)N(c3ccccc3)C(=O)[C@@H]12)S(=O)(=O)c1ccc(C)cc1	none (no result: BCR signal inh)
CC(=O)c1c(C)[nH]c(C(=O)NOCc2ccccc2)c1C	none (no result: ClpP mod, BCR signal inh, KCNH2 3.1 block, KCNH2 WT inh)
COc1ccc(OC)c(CNC(=O)N2CCc3sccc3C2)c1	none (no result: ClpP mod, BCR signal inh, KCNH2 3.1 block, KCNH2 WT inh)
COc1ccc(CN2C(=O)[C@@H]3C[C@@H](CN3C3CCCC3)Oc3ccccc32)cc1	none (no result: ClpP mod, BCR signal inh, LDHA inh, KCNH2 3.1 block, KCNH2 WT inh)
